# Measurements reported in PubChem BioAssay (NCI).
# Several values for one entry are separate records, joined by “and”; a condition that tells them apart may be missing. Equal entries are not always repeated. The panel holds about 83,000 compounds, 20% with a hit somewhere; the sample as a whole holds those more often.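 Each cell line was grown in a 96-well plate and treated with one concentration of compound for 48 hours. Values below 10 were considered active.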 Values without a mark were called inactive. Activity calls are given as the source filed them.
# Tests used:
# Assay in all cases: NCI-60 one-dose screen, 48 h (100 = growth as untreated, 0 = no growth, -100 = all killed)
# Settings in all cases: 10 µM unless noted
# [1] = system: SR leukemia
# [2] = system: RPMI-8226 leukemia
# [3] = system: OVCAR-8 ovarian
# [4] = system: OVCAR-5 ovarian
# [5] = system: OVCAR-4 ovarian
# [6] = system: SK-OV-3 ovarian
# [7] = system: IGROV1 ovarian
# [8] = system: OVCAR-3 ovarian
# [9] = system: HS 578T breast
# [10] = system: NCI/ADR-RES ovarian
SMILES,growth [1],growth [2],growth [3],growth [4],growth [5],growth [6],growth [7],growth [8],growth [9],growth [10]
COCCOc1cc2ncnc(N3CCN(S(=O)(=O)c4ccccc4Cl)CC3)c2cc1OCCOC,22%,82.5%,93.9%,102%,102%,104%,89.7%,91.5%,93.5%,66.9%
O=C(/C=C/c1ccc(Cl)s1)c1ccc(Cl)s1,78.3% and 87%,89.9% and 66.8%,107% and 102%,86.5% and 101%,84.5%,94.5% and 102%,88.9%,97.3% and 99.3%,96.8%,104% and 99.1%
CCOC(=O)c1cc2c(n1Cc1cc(OC)cc(OC)c1Br)-c1nc(NC(C)=O)sc1CCC2,58.9%,60.5%,64.9%,115%,73.4%,82.1%,87.5%,81.4%,64.6%,78.6%
C/C=C(\C)C(=O)N[C@H]1CC[C@]2(C)C3CC[C@@]4(C)C(CC[C@@H]4C(C)N(C)C)C3CCC2[C@H]1OC(C)=O (stereo not given in full),7.3% (active),-15.3% (active),24.9%,22%,-23.3% (active),-21.4% (active),9.32% (active),-53.9% (active),-39.9% (active),16.5%
COC1/C=C/OC2(C)Oc3c(C)c(O)c4c(O)c(c(C=NOC(c5ccccc5)c5ccccc5)c(O)c4c3C2=O)NC(=O)/C(C)=C/C=C/C(C)C(O)C(C)C(O)C(C)C(OC(C)=O)C1C (stereo not given),-5.09% (active),3.28% (active),24.8%,38.1%,15.2%,-34% (active),29.8%,11.9%,-5.16% (active),28.9%
CSc1nnc(-c2cc3c([nH]c4ccccc43)c(-c3cccc(O)c3)n2)n1-c1ccc(C)cc1,5.99% (active),19.3%,34.8%,72.6%,54.1%,42%,51%,1.33% (active),37.3%,43.1%
CN(C)CCCn1c2c(c3ccc(N4CCNCC4)cc3c1=O)C(=O)c1ccccc1-2,-16.4% (active),-32.4% (active),-8.9% (active),16.5%,-22.9% (active),6.3% (active),5.77% (active),-0.802% (active),49.1%,-13.8% (active)
[2H]C([2H])([2H])Oc1cccc(/C=C/C(=O)/C=C(/C=C/c2cccc(OC([2H])([2H])[2H])c2OC([2H])([2H])[2H])OB(F)F)c1OC([2H])([2H])[2H],23.3%,46%,20.6%,106%,71.5%,105%,73.3%,39.2%,91.9%,50.6%
Cc1cc(N2CCN(CC(=O)Nc3ccc4c(ccn4Cc4ccccc4)c3)CC2)nc(N2CCCCCC2)n1,29.2%,41.5%,31.6%,75.6%,51.8%,48.2%,42.3%,62.8%,62.8%,39.6%
COc1cc(C=O)ccc1Oc1ccc([N+](=O)[O-])cc1[N+](=O)[O-],80.7%,89.5%,93.7%,109%,97%,96.4%,105%,107%,93.1%,99.6%
Cc1ccc(-c2nc3nc(-c4ccccc4)nc(N4CCCNCC4)c3o2)cc1,-49.7% (active),-55% (active),-48.4% (active),-32.4% (active),-52.3% (active),79.9%,-73.8% (active),-81.7% (active),-18.1% (active),-29.8% (active)
CC(C)=CCc1cc(O)c(O)c2oc3cc(O)cc(O)c3c(=O)c12,25.9%,48.2%,51.1%,75%,62.5%,65.7%,55%,67.4%,92.2%,28.2%
COc1ccc(/C=C2/C(=O)N=C3N2NC(c2ccccc2)=CN3c2ccccc2)cc1,106%,99.9%,98.1%,107%,102%,107%,95.9%,111%,95.4%,96.9%
COc1ccc(Oc2nc(Nc3ccc(N4CCOCC4)cc3)ncc2NC(=O)c2cccc(C(F)(F)F)c2)cc1,35.7%,59.8%,78.5%,111%,96.4%,85.7%,88.5%,82.7%,91.4%,79.7%
CCCCCCCCCCCCC[C@H](O)C[C@H](O)[C@H](C)N,-35.7% [1.25 µM] (active),33.2% [1.25 µM],89.7% [1.25 µM],86.1% [1.25 µM],123% [1.25 µM],125% [1.25 µM],133% [1.25 µM],103% [1.25 µM],117% [1.25 µM],85.9% [1.25 µM]
CCCc1cc(C(N)=S)ccn1,104%,120%,99.3%,105%,110%,100%,105%,115%,125%,87.8%
Cc1cnc(C(=O)NNc2nc3sc4c(c3c(=O)[nH]2)C(C)CCC4)cn1 (stereo not given),21.4%,29.3%,15.3%,34.7%,22.1%,16.2%,14.5%,31.5%,46.8%,11.7%
CCNC(=O)Nc1ncccc1OCc1ccc(F)cc1,105%,106%,109%,92.4%,96.4%,94.2%,102%,102%,112%,93.4%
CCCCCCCCN(CCCCCCCC)CC(O)c1cc(Cl)ccc1OC (stereo not given),14.5%,41.5%,87.9%,72.6%,66.9%,78.1%,84.9%,91.9%,69.1%,82.6%
COc1ccc2nc3cc(Cl)ccc3c(NCCCNCCC(C)O)c2c1 (stereo not given),-37.3% (active),-19.8% (active),0.828% (active),-18.8% (active),-28.9% (active),3.74% (active),-10.7% (active),-38.2% (active),0.958% (active),43.7%
Cc1ccc(/C=C(\C#N)c2cc3ccccc3[nH]2)cc1,16.2%,60.2%,63%,65.2%,71.6%,67.1%,55.3%,29.7%,61.9%,16.1%
Cn1cc(-c2nonc2-c2cn(C)c3ccc(Br)cc23)c2ccccc21,11.1%,29.6%,36.8%,58.1%,55.5%,37.9%,45.6%,3.66% (active),-1.89% (active),21%
CN1C(=O)/C(=C/c2ccc(C(=O)Nc3ncc(Cc4ccccc4Cl)s3)cc2)SC1=S,35.7%,73.3%,79.3%,70.5%,69.6%,80.5%,78.8%,93.3%,65.8%,71.6%
CCOC(=O)c1nnn(Cc2cc(=O)oc3c2ccc2ccccc23)c1C,97.6%,103%,98.1%,102%,97.6%,104%,110%,103%,100%,108%
